From the supplement of paper PMC7411054
Structures can show the parent of a compound that is named as a salt.

What was measured:
Settings in all cases: treatment time: 24 h
A549-ACTB-RAB5A [1] = test: lowest phenotypically active concentration; higher = less potent
How it was run: (§1)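 The reporter lines, fifteen in total and built by gene editing in A549, HepG2 and WPMY1 cells, used BFP for segmentation alongside GFP and RFP/FusionRed markers. Each was treated at 0.3, 1, 3 or 9 µM for 24 h in four wells and then imaged live, with live-cell features normalised to solvent control wells. Deviation meant ≥3 of 4 wells beyond the 95th percentile of control Euclidean distances; reproducibility meant a median replicate Pearson correlation above the 95th percentile of non-replicates. Only conditions meeting both were scored as phenotypically active.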

A549-GM130-SQSTM1 [2] = test: as above
How it was run: as §1

A549-TUBA1B-RELA [3] = test: as above
How it was run: as §1

HepG2-ACTB-RAB5A [4] = test: as above
How it was run: as §1

WPMY1-GM130-SQSTM1 [5] = test: as above
How it was run: as §1

A549-ACTB-RAB5A [6] = test: phenotypically active (imaging signature differs from DMSO and reproducible) at any of 0.3-9 uM (binary (1 = active, 0 = inactive)); higher = active
How it was run: as §1

A549-CANX-COX4 = test: as above
How it was run: as §1

A549-GM130-SQSTM1 [7] = test: as above
How it was run: as §1

A549-TP53BP1-CLTA = test: as above
How it was run: as §1

A549-TUBA1B-RELA [8] = test: as above
How it was run: as §1

HepG2-ACTB-RAB5A [9] = test: as above
How it was run: as §1

HepG2-CANX-COX4 = test: as above
How it was run: as §1

HepG2-GM130-SQSTM1 = test: as above
How it was run: as §1

HepG2-TP53BP1-CLTA = test: as above
How it was run: as §1

HepG2-TUBA1B-RELA = test: as above
How it was run: as §1

WPMY1-ACTB-RAB5A = test: as above
How it was run: as §1

WPMY1-CANX-COX4 = test: as above
How it was run: as §1

WPMY1-GM130-SQSTM1 [10] = test: as above
How it was run: as §1

WPMY1-TP53BP1-CLTA = test: as above
How it was run: as §1

WPMY1-TUBA1B-RELA = test: as above
How it was run: as §1

Structure (SMILES) | lowest phenotypically active concentration (A549-ACTB-RAB5A [1]) [µM] | lowest phenotypically active concentration (A549-GM130-SQSTM1 [2]) [µM] | lowest phenotypically active concentration (A549-TUBA1B-RELA [3]) [µM] | lowest phenotypically active concentration (HepG2-ACTB-RAB5A [4]) [µM] | lowest phenotypically active concentration (WPMY1-GM130-SQSTM1 [5]) [µM] | phenotypically active (A549-ACTB-RAB5A [6]) | phenotypically active (A549-CANX-COX4) | phenotypically active (A549-GM130-SQSTM1 [7]) | phenotypically active (A549-TP53BP1-CLTA) | phenotypically active (A549-TUBA1B-RELA [8]) | phenotypically active (HepG2-ACTB-RAB5A [9]) | phenotypically active (HepG2-CANX-COX4) | phenotypically active (HepG2-GM130-SQSTM1) | phenotypically active (HepG2-TP53BP1-CLTA) | phenotypically active (HepG2-TUBA1B-RELA) | phenotypically active (WPMY1-ACTB-RAB5A) | phenotypically active (WPMY1-CANX-COX4) | phenotypically active (WPMY1-GM130-SQSTM1 [10]) | phenotypically active (WPMY1-TP53BP1-CLTA) | phenotypically active (WPMY1-TUBA1B-RELA)
CN(C)C(=O)C(CCN1CCC(O)(c2ccc(Cl)cc2)CC1)(c1ccccc1)c1ccccc1 [loperamide] | 3 | 9 | 3 | 3 | 9 | 1 (active) | 1 (active) | 1 (active) | 1 (active) | 1 (active) | 1 (active) | 0 (inactive) | 1 (active) | 1 (active) | 1 (active) | 1 (active) | 1 (active) | 1 (active) | 1 (active) | 1 (active)
CNC(=O)c1cc(Oc2ccc(NC(=O)Nc3ccc(Cl)c(C(F)(F)F)c3)cc2)ccn1 [sorafenib] | 3 | 9 | 9 | 9 | 1 | 1 (active) | 1 (active) | 1 (active) | 1 (active) | 1 (active) | 1 (active) | 1 (active) | 1 (active) | 1 (active) | 1 (active) | 1 (active) | 1 (active) | 1 (active) | 0 (inactive) | 1 (active)
Cn1cnc2c(F)c(Nc3ccc(Br)cc3Cl)c(C(=O)NOCCO)cc21 [selumetinib] | ≤ 0.3 | ≤ 0.3 | ≤ 0.3 | ≤ 0.3 | 3 | 1 (active) | 1 (active) | 1 (active) | 1 (active) | 1 (active) | 1 (active) | 1 (active) | 1 (active) | 1 (active) | 1 (active) | 1 (active) | 0 (inactive) | 1 (active) | 1 (active) | 0 (inactive)
O=C1N=C(NCc2cccs2)S/C1=C\c1ccc2ncccc2c1 | 3 | 1 | 3 |  | 1 | 1 (active) | 1 (active) | 1 (active) | 1 (active) | 1 (active) | 0 (inactive) | 1 (active) | 1 (active) | 1 (active) | 1 (active) | 1 (active) | 1 (active) | 1 (active) | 1 (active) | 1 (active)
Nc1nccc2c1ncn2[C@@H]1C=C(CO)[C@@H](O)[C@H]1O [3-Deazaneplanocin A hydrochloride] | ≤ 0.3 | 3 | 3 | 1 | 1 | 1 (active) | 1 (active) | 1 (active) | 1 (active) | 1 (active) | 1 (active) | 1 (active) | 1 (active) | 1 (active) | 1 (active) | 1 (active) | 1 (active) | 1 (active) | 1 (active) | 1 (active)
CCCCc1oc2ccc(NS(C)(=O)=O)cc2c1C(=O)c1ccc(OCCCN(CCCC)CCCC)cc1 [dronedarone] | 3 | 3 | 3 | 9 |  | 1 (active) | 1 (active) | 1 (active) | 0 (inactive) | 1 (active) | 1 (active) | 0 (inactive) | 1 (active) | 1 (active) | 1 (active) | 1 (active) | 1 (active) | 0 (inactive) | 1 (active) | 1 (active)
C/C(=N/NC(=N)N)c1ccc(NC(=O)Nc2ccc(/C(C)=N/NC(=N)N)cc2)cc1 | 3 | 9 | 3 | 3 | 9 | 1 (active) | 1 (active) | 1 (active) | 0 (inactive) | 1 (active) | 1 (active) | 1 (active) | 1 (active) | 1 (active) | 1 (active) | 1 (active) | 1 (active) | 1 (active) | 0 (inactive) | 0 (inactive)
C[C@@H]1C[C@H]2[C@@H]3CCC4=CC(=O)C=C[C@]4(C)[C@@]3(Cl)[C@@H](O)C[C@]2(C)[C@@]1(OC(=O)c1ccco1)C(=O)CCl [mometasone furoate] | ≤ 0.3 | ≤ 0.3 | ≤ 0.3 |  | 3 | 1 (active) | 1 (active) | 1 (active) | 1 (active) | 1 (active) | 0 (inactive) | 0 (inactive) | 0 (inactive) | 0 (inactive) | 0 (inactive) | 0 (inactive) | 0 (inactive) | 1 (active) | 0 (inactive) | 0 (inactive)
c1cc(-c2cc(C3CCNCC3)[nH]n2)ccn1 | 9 | 3 | 9 |  |  | 1 (active) | 1 (active) | 1 (active) | 0 (inactive) | 1 (active) | 0 (inactive) | 1 (active) | 0 (inactive) | 0 (inactive) | 0 (inactive) | 1 (active) | 1 (active) | 0 (inactive) | 0 (inactive) | 0 (inactive)
CC/C(=C(/c1ccccc1)c1ccc(OCCN(C)C)cc1)c1ccccc1 [tamoxifen] | 3 | 3 | 3 | 9 | 9 | 1 (active) | 1 (active) | 1 (active) | 0 (inactive) | 1 (active) | 1 (active) | 0 (inactive) | 1 (active) | 1 (active) | 1 (active) | 1 (active) | 1 (active) | 1 (active) | 1 (active) | 1 (active)
O=c1c(-c2ccc(O)cc2)coc2cc(O[C@@H]3O[C@H](CO)[C@@H](O)[C@H](O)[C@H]3O)cc(O)c12 [Genistin] | 9 |  | 9 |  |  | 1 (active) | 1 (active) | 0 (inactive) | 1 (active) | 1 (active) | 0 (inactive) | 0 (inactive) | 0 (inactive) | 0 (inactive) | 0 (inactive) | 1 (active) | 1 (active) | 0 (inactive) | 1 (active) | 0 (inactive)
